Measurements published in PubChem BioAssay (Tox21).
Inconclusive results are not listed. Entries that show only a call come without a potency. Active and inactive are the calls of the source. Calls come from the whole dose curve; as a rule, active = well fitted inhibition curve with a large enough effect in the signal ratio in the repeat runs; inconclusive = weak or mixed curves, or effect the other way; inactive = flat fitted curve, though single readings scatter; the % refers to the signal ratio.

experiment: qHTS assay for small molecule disruptors of the mitochondrial membrane potential (AID 720635); settings: HepG2 mitochondrial membrane potential, Mito-MPS dye ratio; series mostly up to 83.2 µM
Text: U.S. Tox21 Program National Center for Advancing Translational Sciences [NCATS] NIH Chemical Genomics Center [NCGC] U.S. Environmental Protection Agency [EPA] National Institutes of Environmental Health Sciences [NIEHS] National Toxicology Program [NTP] U.S. Food and Drug Administration [FDA] Tox21 Assay Overview: Mitochondrial membrane potential (MMP), one of the parameters for mitochondrial function, is generated by mitochondrial electron transport chain that creates an electrochemical gradient by a series of redox reactions. This gradient drives the synthesis of ATP, a crucial molecule for various cellular processes. Measuring MMP in living cells is commonly used to assess the effect of chemicals on mitochondrial function. […] The dye accumulates in the mitochondria of healthy cells as aggregates, with red fluorescence. The mitochondrial potential collapses and the dye can no longer accumulate in the mitochondria and remains in the cytoplasm in monomers, with green fluorescence.
Tox21 Assay Protocol Summary: 2,000 HepG2 cells in 5 uL/well were dispensed into black, clear-bottom 1536-well plates using a Multidrop Combi (Thermo Scientific) dispenser. The assay plates were incubated overnight at 37C to allow cells to attach to the wells, followed by the transfer of 23 nL compound or DMSO vehicle by a pin tool (Kalypsys). The plates were incubated for 1 hr at 37C and 5% CO2, followed by the addition of 5 uL of 2X Mito-MPS dye (BD Biosciences) into each well using Flying Reagent Dispenser (Aurora Discovery) and then following 30 min incubation at 37C. Fluorescence intensity (490nm excitation and 535nm emission for monomers; and 540nm excitation and 590nm emissions for aggregates) was measured using an Envision plate reader.
Potency is the fitted concentration of half-maximal effect.

Structure (SMILES)	Potency	ratio activity, negative = MMP loss
CC(C)(c1ccc(Oc2ccc3c(c2)C(=O)OC3=O)cc1)c1ccc(Oc2ccc3c(c2)C(=O)OC3=O)cc1	inactive	–
COC(/C=C(\C)CCC=C(C)C)OC	inactive	–
CO[Si](CCCS)(OC)OC	inactive	–
CCS(=O)(=O)CCn1c([N+](=O)[O-])cnc1C	inactive	–
C[C@H](CCC(=O)O)[C@H]1CC[C@H]2[C@@H]3[C@H](O)C[C@@H]4C[C@H](O)CC[C@]4(C)[C@H]3C[C@H](O)[C@]12C	inactive	–
CCCCCCCCCCCCOC(C)=O	inactive	–
CCC(C)N (stereo not given)	inactive	–
Cc1ccccc1C	inactive	–
Oc1ccccc1Cc1ccccc1O	7.7 µM (active)	–
CNCc1ccccc1	inactive	–
CCCC(C)CC (stereo not given)	inactive	–
C=CCCCCCCCCCCC	–	-12.5% [at 8.08 µM] (inactive)
CC1CCC(C(C)(C)S)C(=O)C1 (stereo not given)	inactive	–
CO/N=C(/C(=O)N[C@@H]1C(=O)N2C(C(=O)O)=C(Cn3nnc(C)n3)CS[C@H]12)c1csc(N)n1	inactive	–
COc1cccc2sc(N)nc12	43.5 µM (active)	–
CO[Si](CCCCl)(OC)OC	60.2 µM (active)	–
CCCCCC1Nc2cc(C(F)(F)F)c(S(N)(=O)=O)cc2S(=O)(=O)N1 (stereo not given)	inactive	–
CCCCCCCCC(=O)OCC	inactive	–
Nc1ccnc(=O)[nH]1	inactive	–
Cc1nc([N+](=O)[O-])cn1-c1ccc([N+](=O)[O-])cc1	inactive	–

Structure (SMILES)	Potency	ratio activity, negative = MMP loss
O=C(CN1CCN(Cc2ccc3c(c2)OCO3)CC1)N1c2ccccc2Sc2ccccc21	inactive	–
Cc1cc(O)c2c(c1)C(=O)c1cccc(O)c1C2=O	11.9 µM (active)	–
O=C(COCCOCCOCC(=O)Nc1c(I)cc(I)c(C(=O)O)c1I)Nc1c(I)cc(I)c(C(=O)O)c1I	inactive	–
COc1cc([N+](=O)[O-])ccc1N	inactive	–
C/C=C(\C)C(=O)OCC/C=C\CC	inactive	–
CCN(CCO)c1cccc(C)c1	inactive	–
CCCCCC1CCCC(=O)O1 (stereo not given)	inactive	–
CN=C(NC#N)NCCSCc1csc(N=C(N)N)n1	inactive	–
CCCCCCCCCCCCCCCC(=O)NCCO	inactive	–
O=C(Nc1cccc(C2=NCCN2)c1)Nc1cccc(C2=NCCN2)c1	inactive	–
CC(=O)OC(C)c1ccccc1 (stereo not given)	inactive	–
C=C(C)C(=O)OCCCCCCOC(=O)C(=C)C	inactive	–
COC(OC)C(C)c1ccccc1 (stereo not given)	inactive	–
O=c1[nH]c(=O)c2[nH]c(=O)[nH]c2[nH]1	inactive	–
CCCCC(=O)N(C)C	inactive	–
Cc1nc(C)nc(N2C[C@@H](C)N(c3ccnc([C@@H](C)O)n3)[C@@H](C)C2)n1	inactive	–
Nc1c(NC/C=C\COc2cc(CN3CCCCC3)ccn2)c(=O)c1=O	inactive	–
C=C[Si](C)(C)O[Si](C)(C)C=C	inactive	–
C=C(C)C(=O)OC	inactive	–
CC(=O)OCCCc1ccccc1	inactive	–
